From PubChem BioAssay (Tox21)
Results filed as inconclusive are left out. Activity calls are given as the source filed them. Unless noted, calls come from the whole dose curve.

Legend:
[1] = qHTS assay to identify small molecule agonists of the peroxisome proliferator-activated receptor delta (PPARd) signaling pathway - cell viability counter screen (AID 743211; active = well fitted curve in the direction sought with a large enough effect in the repeat runs; an effect the other way counts as inactive or inconclusive; note: % is set by controls: 0 for no effect and ±100 for the full control effect; nearly all actives have a fitted effect of over 55% in size)
Procedure, shortened: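 Following 5 h plating at 37 C and 5% CO2, PPARd UAS-bla HEK293H cells took up test compounds for 17 h. Viability was quantified by luminescence 30 min after CellTiter-Glo addition at room temperature.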

[2] = biological target: Peroxisome proliferator-activated receptor delta (Homo sapiens) (UniProt Q03181); experiment: qHTS assay to identify small molecule agonists of the peroxisome proliferator-activated receptor delta (PPARd) signaling pathway (AID 743212); note: % is set by controls: 0 for no effect and ±100 for the full control effect
Peroxisome proliferator-activated receptor delta (Homo sapiens), sequence (Q03181 whole entry, looked up): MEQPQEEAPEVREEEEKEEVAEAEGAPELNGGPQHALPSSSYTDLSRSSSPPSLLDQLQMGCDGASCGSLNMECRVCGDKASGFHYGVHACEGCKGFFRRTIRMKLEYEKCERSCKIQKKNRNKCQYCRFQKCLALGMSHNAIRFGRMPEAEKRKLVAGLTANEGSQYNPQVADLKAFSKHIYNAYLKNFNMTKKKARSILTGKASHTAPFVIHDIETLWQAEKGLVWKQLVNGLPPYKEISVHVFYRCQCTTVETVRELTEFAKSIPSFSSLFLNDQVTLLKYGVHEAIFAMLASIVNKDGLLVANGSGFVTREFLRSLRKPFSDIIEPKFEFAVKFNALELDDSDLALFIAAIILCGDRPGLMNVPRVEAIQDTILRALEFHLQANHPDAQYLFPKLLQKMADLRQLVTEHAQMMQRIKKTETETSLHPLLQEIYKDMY
Procedure, shortened: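 Tox21 library screened in GeneBLAzer PPARd UAS-bla HEK293H cells. After compound treatment at 37 C, a FRET-based beta-lactamase substrate was applied for 2 h and fluorescence recorded.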

[3] = qHTS assay to identify small molecule antagonists of the peroxisome proliferator-activated receptor delta (PPARd) signaling pathway - cell viability counter screen (AID 743213; active = well fitted curve in the direction sought with a large enough effect in the repeat runs; an effect the other way counts as inactive or inconclusive; note: % is set by controls: 0 for no effect and ±100 for the full control effect; nearly all actives have a fitted effect of over 50% in size)
Procedure, shortened: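 PPARd-bla HEK293H cells were treated with compounds plus agonist L165041 (300 nM final) for 17 h at 37 C. Viability was then read in the same wells by CellTiter-Glo luminescence after 30 min at room temperature.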

[4] = biological target: Peroxisome proliferator-activated receptor delta (Homo sapiens) (UniProt Q03181); experiment: qHTS assay to identify small molecule antagonists of the peroxisome proliferator-activated receptor delta (PPARd) signaling pathway (AID 743215; active = well fitted inhibition curve with a large enough effect in the signal ratio in the repeat runs, not every such curve was filed as active; the % refers to the signal ratio;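 note: cells stimulated with agonist L165041 at 300 nM final during compound exposure; series mostly up to about 62 µM; % is set by controls: 0 for no effect and ±100 for the full control effect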)
Procedure, shortened: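 Screen format: qHTS, antagonist mode. HEK293H PPARd-bla cells received compound and 300 nM L165041 (final), 17 h, 37 C. Beta-lactamase detected via FRET substrate fluorescence, 2 h, room temperature.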

[5] = biological target: Bile acid receptor (Homo sapiens) (UniProt Q96RI1); experiment: qHTS assay to identify small molecule agonists of the farnesoid-X-receptor (FXR) signaling pathway (AID 743220; active = well fitted activation curve with a large enough effect in the signal ratio in the repeat runs, not every such curve was filed as active; the % refers to the signal ratio; note: % is set by controls: 0 for no effect and ±100 for the full control effect)
Bile acid receptor (Homo sapiens), sequence (Q96RI1 whole entry, looked up): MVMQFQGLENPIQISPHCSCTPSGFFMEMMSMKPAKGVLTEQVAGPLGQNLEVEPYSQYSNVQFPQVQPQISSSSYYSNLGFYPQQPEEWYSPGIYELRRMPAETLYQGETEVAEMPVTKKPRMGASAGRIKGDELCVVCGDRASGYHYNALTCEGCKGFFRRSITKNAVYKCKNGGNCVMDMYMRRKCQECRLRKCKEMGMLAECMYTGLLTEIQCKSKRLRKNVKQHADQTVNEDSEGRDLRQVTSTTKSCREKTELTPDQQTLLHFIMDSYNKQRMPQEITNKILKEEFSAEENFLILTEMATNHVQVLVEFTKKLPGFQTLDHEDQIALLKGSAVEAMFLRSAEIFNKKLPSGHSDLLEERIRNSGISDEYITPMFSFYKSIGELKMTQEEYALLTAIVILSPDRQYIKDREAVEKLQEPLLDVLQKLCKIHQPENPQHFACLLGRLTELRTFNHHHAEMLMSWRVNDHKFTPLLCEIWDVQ
Procedure, shortened: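 FXR-UAS-bla HEK 293T cells carrying a UAS-driven beta-lactamase reporter were plated for 5 h at 37C/5% CO2, then exposed to DMSO-dissolved Tox21 10K compounds for 16 h at 37C. A LiveBLAzer B/G FRET substrate was loaded for 2 h at room temperature before fluorescence reading.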

[6] = qHTS assay to identify small molecule antagonists of the farnesoid-X-receptor (FXR) signaling pathway - cell viability counter screen (AID 743221; active = well fitted cell-killing curve with a large enough effect in the repeat runs, not every such curve was filed as active; note: % is set by controls: 0 for no effect and ±100 for the full control effect; nearly all actives have a fitted effect of over 50% in size)
Procedure, shortened: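 Compound effects on cell number were measured as CellTiter-Glo luminescence in HEK 293T cells expressing FXR-UAS-bla, after 16 h at 37 C with 50 uM CDCA (final).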

[7] = biological target: Vitamin D3 receptor (Homo sapiens) (UniProt P11473); experiment: qHTS assay to identify small molecule agonists of the vitamin D receptor (VDR) signaling pathway (AID 743222); note: % is set by controls: 0 for no effect and ±100 for the full control effect
Vitamin D3 receptor (Homo sapiens), sequence (P11473 whole entry, looked up): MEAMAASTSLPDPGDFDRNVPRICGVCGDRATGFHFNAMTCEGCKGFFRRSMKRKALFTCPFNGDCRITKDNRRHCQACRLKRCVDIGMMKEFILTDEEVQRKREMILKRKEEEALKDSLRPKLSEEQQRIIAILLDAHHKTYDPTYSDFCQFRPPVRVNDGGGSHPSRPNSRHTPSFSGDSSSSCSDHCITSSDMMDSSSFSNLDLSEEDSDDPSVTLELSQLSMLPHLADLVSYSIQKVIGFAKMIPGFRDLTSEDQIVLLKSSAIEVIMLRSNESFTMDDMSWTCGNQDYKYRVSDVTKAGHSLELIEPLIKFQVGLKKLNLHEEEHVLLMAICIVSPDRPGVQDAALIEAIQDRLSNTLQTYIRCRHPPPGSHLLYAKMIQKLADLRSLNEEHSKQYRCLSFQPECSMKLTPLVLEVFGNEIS
Procedure, shortened: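 Using LiveBLAzer B/G FRET detection, agonism was scored in VDR-bla cells exposed overnight (16 h, 37C) to DMSO-dissolved compounds; substrate incubation was 2 h at room temperature.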

[8] = biological target: Vitamin D3 receptor (Homo sapiens) (UniProt P11473); experiment: qHTS assay to identify small molecule antagonists of the vitamin D receptor (VDR) signaling pathway (AID 743223; active = well fitted inhibition curve with a large enough effect in the signal ratio in the repeat runs, not every such curve was filed as active; the % refers to the signal ratio; note: % is set by controls: 0 for no effect and ±100 for the full control effect)
Procedure, shortened: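 Beta-lactamase activity in VDR-bla cells is measured by FRET substrate fluorescence (2 h, room temperature) after cells spend 16 h at 37C with test compound and 3 nM final 1alpha,25-dihydroxyvitamin D3.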

[9] = qHTS assay to identify small molecule agonists of the vitamin D receptor (VDR) signaling pathway - cell viability counter screen (AID 743224; active = well fitted curve in the direction sought with a large enough effect in the repeat runs; an effect the other way counts as inactive or inconclusive; note: series mostly up to about 63 µM; % is set by controls: 0 for no effect and ±100 for the full control effect; nearly all actives have a fitted effect of over 50% in size)
Procedure, shortened: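 Counter screen for cytotoxicity: VDR-bla cells at 2,000 cells/well, 16 h compound exposure, then CellTiter-Glo luminescence after the beta-lactamase measurement.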

[10] = qHTS assay to identify small molecule antagonists of the vitamin D receptor (VDR) signaling pathway - cell viability counter screen (AID 743225; active = well fitted curve in the direction sought with a large enough effect in the repeat runs; an effect the other way counts as inactive or inconclusive; note: % is set by controls: 0 for no effect and ±100 for the full control effect; nearly all actives have a fitted effect of over 50% in size)
Procedure, shortened: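 In this counter screen, VDR-bla HEK 293T cells receive test compound plus 3 nM final calcitriol for 16 h at 37C. Room-temperature steps of 2 h with the beta-lactamase substrate, then 30 min with CellTiter-Glo, precede the luminescence read.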

[11] = qHTS assay to identify small molecule agonists of the NFkB signaling pathway - cell viability counter screen (AID 1159515); note: series mostly up to about 61 µM; % is set by controls: 0 for no effect and ±100 for the full control effect; nearly all actives have a fitted effect of over 55% in size
Procedure, shortened: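 Counter screen run alongside the NFkB-bla agonist assay: ME-180 reporter cells exposed to compounds for 5 hr, then lysed with CellTiter-Glo in the same wells. Luminescence, read after 30 min, reflects viable cells.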

[12] = qHTS assay to identify small molecule agonists of the endoplasmic reticulum stress response signaling pathway (AID 1159516; active = well fitted activation curve with a large enough effect in the signal ratio in the repeat runs, not every such curve was filed as active; the % refers to the signal ratio; note: % is set by controls: 0 for no effect and ±100 for the full control effect)
Procedure, shortened: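 For this screen, HeLa cells stably carrying beta-lactamase under the ER stress response element received test compounds, positive controls or DMSO for 5 hr at 37 C; B/G FRET substrate was then added and dual-wavelength emission recorded.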

[13] = qHTS assay to identify small molecule agonists of the endoplasmic reticulum stress response signaling pathway - cell viability counter screen (AID 1159517)
Procedure, shortened: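 In parallel with the ESRE reporter read, cytotoxicity was scored by CellTiter-Glo luminescence (30 min, room temperature) on HeLa ESRE-bla cells dosed for 5 hr.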

[14] = qHTS assay to identify small molecule antagonists of the retinoid-related orphan receptor gamma (ROR-gamma) signaling pathway - cell viability counter screen (AID 1159520; active = well fitted curve in the direction sought with a large enough effect in the repeat runs; an effect the other way counts as inactive or inconclusive)
Procedure, shortened: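 Tet-on ROR gamma CHO cells were given compounds for 2 hr, then doxycycline hyclate at 1 uM final, and incubated 16 hr at 37 C. Viability was measured as ATP content by CellTiter-Glo luminescence.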

[15] = qHTS assay to identify small molecule agonists of the AP-1 signaling pathway - cell viability counter screen (AID 1159525); note: nearly all actives have a fitted effect of over 55% in size
Procedure, shortened: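 Same-well cytotoxicity counter screen of the Tox21 10K library in ME-180 cells. The readout is ATP-dependent luminescence after 5 h compound treatment. Data are normalised to DMSO and tetra n-octyl ammonium bromide controls.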

[16] = qHTS assay to identify small molecule agonists of the AP-1 signaling pathway (AID 1159526); note: % is set by controls: 0 for no effect and ±100 for the full control effect
[17] = qHTS assay to identify small molecule agonists of the farnesoid-X-receptor (FXR) signaling pathway - cell viability counter screen (AID 743218; active = well fitted curve in the direction sought with a large enough effect in the repeat runs; an effect the other way counts as inactive or inconclusive; note: % is set by controls: 0 for no effect and ±100 for the full control effect; nearly all actives have a fitted effect of over 45% in size)
Procedure, shortened: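 Same-well cytotoxicity check on FXR-UAS-bla HEK 293T cells: 5 h attachment, 16 h compound at 37 C, CellTiter-Glo luminescence read at room temperature after 30 min.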

[18] = biological target: Retinoic acid receptor RXR-alpha (Homo sapiens) (UniProt P19793); experiment: qHTS assay to identify small molecule agonists of the RXR signaling pathway (AID 1159527); note: % is set by controls: 0 for no effect and ±100 for the full control effect; nearly all actives have a fitted effect of over 35% in size
Retinoic acid receptor RXR-alpha (Homo sapiens), sequence (P19793 whole entry, looked up): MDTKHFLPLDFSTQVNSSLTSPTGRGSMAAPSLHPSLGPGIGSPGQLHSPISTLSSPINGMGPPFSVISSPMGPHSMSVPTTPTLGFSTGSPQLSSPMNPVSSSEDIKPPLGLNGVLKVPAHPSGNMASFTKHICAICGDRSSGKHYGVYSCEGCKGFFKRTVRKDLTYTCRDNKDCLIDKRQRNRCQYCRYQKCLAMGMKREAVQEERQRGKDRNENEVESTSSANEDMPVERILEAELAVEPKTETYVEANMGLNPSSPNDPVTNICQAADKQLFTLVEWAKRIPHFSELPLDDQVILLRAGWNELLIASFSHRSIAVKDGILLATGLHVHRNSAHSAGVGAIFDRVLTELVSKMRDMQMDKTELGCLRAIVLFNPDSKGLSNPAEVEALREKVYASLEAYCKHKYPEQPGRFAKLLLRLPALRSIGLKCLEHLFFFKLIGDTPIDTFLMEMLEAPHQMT
Procedure, shortened: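 Fluorescence ratio readout (460 vs 530 nm) from GeneBLAzer RXR-alpha HEK 293T cells after 16 hr compound treatment; cells seeded 5 hr beforehand in low-serum, charcoal-stripped medium.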

[19] = biological target: Bile acid receptor (Homo sapiens) (UniProt Q96RI1); experiment: qHTS assay to identify small molecule antagonists of the farnesoid-X-receptor (FXR) signaling pathway (AID 743217; active = well fitted inhibition curve with a large enough effect in the signal ratio in the repeat runs, not every such curve was filed as active; the % refers to the signal ratio; note: % is set by controls: 0 for no effect and ±100 for the full control effect)
Procedure, shortened: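 Quantitative HTS, beta-lactamase reporter format: FXR-UAS-bla HEK 293T cells co-treated 16 h at 37 °C with compounds and 50 uM final chenodeoxycholic acid, then read by B/G FRET fluorescence.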

CNC(=O)/C=C(\C)OP(=O)(OC)OC
inactive: Potency [1] | Potency [2] | Potency [3] | Potency [4] | Potency [5] | Potency [6] | Potency [7] | Potency [8] | Potency [9] | Potency [10] | Potency [11] | Potency [12] | Potency [13] | Potency [14] | Potency [15] | Potency [16]

ClC(Cl)C(Cl)(Cl)Cl
inactive: Potency [1] | Potency [2] | Potency [4] | Potency [17] | Potency [5] | Potency [6] | Potency [7] | Potency [9] | Potency [10] | Potency [11] | Potency [12] | Potency [13] | Potency [14] | Potency [15] | Potency [16] | Potency [18]

O=NN(CCO)CCO
inactive: Potency [3] | Potency [5] | Potency [6] | Potency [7] | Potency [8] | Potency [9] | Potency [10] | Potency [11] | Potency [12] | Potency [13] | Potency [14] | Potency [15] | Potency [16] | Potency [18]

[O-][Cl+3]([O-])([O-])O
inactive: Potency [1] | Potency [2] | Potency [6] | Potency [11] | Potency [12] | Potency [13] | Potency [14] | Potency [15] | Potency [16] | Potency [18]

O=[N+]([O-])[O-].[Tl+]
inactive: Potency [1] | Potency [17] | Potency [10] | Potency [11] | Potency [12] | Potency [13] | Potency [14] | Potency [15] | Potency [16] | Potency [18]

O=C(Cl)c1ccccc1F
inactive: Potency [1] | Potency [2] | Potency [3] | Potency [4] | Potency [19] | Potency [17] | Potency [5] | Potency [6] | Potency [8] | Potency [11] | Potency [12] | Potency [13] | Potency [14] | Potency [15] | Potency [16]

CCn1cc[n+](C)c1 (tested in a mixture with another compound)
inactive: Potency [3] | Potency [9] | Potency [10] | Potency [11] | Potency [12] | Potency [13] | Potency [14] | Potency [15] | Potency [16] | Potency [18]

CC(Cl)CCl (stereo unspecified)
inactive: Potency [1] | Potency [2] | Potency [3] | Potency [4] | Potency [6] | Potency [8] | Potency [9] | Potency [11] | Potency [12] | Potency [13] | Potency [14] | Potency [15] | Potency [16] | Potency [18]

Cc1cc2c3c(c1)C(c1ccccc1)=N[C@@H](NC(=O)c1ccncc1)C(=O)N3CC2
inactive: Potency [1] | Potency [2] | Potency [3] | Potency [4] | Potency [19] | Potency [17] | Potency [5] | Potency [9] | Potency [10] | Potency [11] | Potency [12] | Potency [13] | Potency [14] | Potency [15] | Potency [16]

CC(=O)[O-].CC(=O)[O-].CC(=O)[O-].[Sb+3]
inactive: activity change, negative = cytotoxicity [1] -20.9% [at 5.95 µM] | viability change, negative = cytotoxic [3] -8.28% [at 6.26 µM] | activity change, negative = cytotoxicity [9] -16.2% [at 5.95 µM] | viability change, negative = cytotoxic [10] 0.879% [at 6.95 µM] | activity, negative = cytotoxic [11] -2.51% [at 6.95 µM] | activation [12] 3.53% [at 6.95 µM] | activity change, negative = cytotoxicity [13] -11.4% [at 6.95 µM] | activity, negative = cytotoxicity [14] 1.09% [at 3.27 µM] | viability change, negative = cytotoxic [15] -1.02% [at 2.72 µM] | activation [16] -1.15% [at 2.72 µM] | activation [18] -1.11% [at 2.71 µM]
